AddAB inh – growth inhibition of E. coli expressing H. pylori AddAB, primary screen, AddAB inhibitor project, absorbance | inhibition, % at 11.9 µM | hit rate 0.29% among 330,000 | AID 435030, 2010; in the data active means inhibition above about 12%;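 further: 0% = vehicle wells of infected cells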
phage Ecoli inh – growth loss of phage-infected E. coli, primary screen, RecBCD inhibitor project, absorbance, with phage, HTS; AID 651602, 2012; inhibition, % at 11.9 µM; hit rate 0.26% among 360,000; in the data active means inhibition above about 11%
E coli growth-1 – E. coli growth inhibition, primary screen, OD600. Escherichia coli growth, 23 h; stronger effect = lower value. OD600 absorbance (no concentration beside the values). hit rate 0.21% among 330,000;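 active means OD600 absorbance below the run mean of sample wells minus 3.6 SD, in any replicate, cut at about 0.56 in these data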
Tat transport – E. coli Tat export inhibitors, primary screen, MC4100, TorA-mCherry reporter, fluorescence, single point. inhibition, % at 10 µM. hit rate 0.036% among 340,000. AID 488895, 2010;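 active means mean replicate inhibition at least 50% and at least half of replicates individually reaching 50%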;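 further: exported cargo escapes ClpAP degradation while cytoplasmic cargo is degraded and loses fluorescence; 0% = median of neutral control wells and 100% = median of NaSCN control wells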
E coli growth-2 – E. coli V3065 growth inhibition, primary screen, counter-screen for AddAB inhibitor project, absorbance, OD600 | 18 h | inhibition, % at 11.9 µM | hit rate 0.27% among 330,000;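 active means inhibition above the campaign's mean inhibition across all tested compounds plus 3 SD, cut at about 9.9% in these data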;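 further: uninfected addAB+ strain grown without phage in ampicillin broth; 0% = DMSO wells and 100% = ciprofloxacin 0.95 µg/ml wells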
* = called active by the depositor; / = no result given; ! = a repeat was not active. Sampled rows, rich in hits. Any-hit rate of the full collection: about 0.5%.

SMILES	AddAB inh	phage Ecoli inh	E coli growth-1	Tat transport	E coli growth-2
NCCCCCc1cn(C(CO)C(=O)NCCCCCCCCCCC(=O)N2CCNCC2)nn1 (configuration not stated)	/	/	0.681	/	/
CC(=O)NC(CC(=O)N(C)Cc1cccc(Cl)c1Cl)c1ccccc1 (configuration not stated)	0.9	1.8	0.536*	-7.9	3.2
O=C(Nc1ccncc1)Nc1ccc(F)c(Cl)c1	3.8	6.3	0.514*	-2.6	0.9
CC(C(=O)NC1C(=O)N2C(C(=O)O)=C(CSc3nnnn3C)CSC12)n1cc(Cl)cn1 (configuration not stated)	-0.7	5.0	0.501*	-2.9	1.1
COc1cc2cccc(OC)c(=O)c2c(O)c1OC	0.5	5.8	0.739	-0.8	-1.2
COc1ccc2cc(C(c3nnnn3C3CCCCC3)N3CCCCCC3)c3nnnn3c2c1 (configuration not stated)	0.4	0.5	0.728	-5.9	0.2
CC1CCc2c(sc(N=CN(C)C)c2C#N)C1 (configuration not stated)	/	/	0.648	/	/
NC1=NCC(Cc2ccc(O)cc2)N1CCC12CC3CC(CC(C3)C1)C2 (configuration not stated)	/	/	0.608	/	/
CCCCCCCCCCCCCCCC[N+](C)(C)CCN(Cc1ccc(OC)cc1)c1ncccn1	1.1	/	/	53.6*	5.5
CC(C)C(NC(=O)NCc1cccs1)C(=O)O (configuration not stated)	/	/	0.726	/	/
CON(C)C(=O)C=CCCCCNC(=O)OC(C)(C)C	/	/	0.702	/	/
NC(=O)C1CCNc2c(I)cc([N+](=O)[O-])cc2C(=O)NC(CCC(=O)O)C(=O)NC(CO)C(=O)N1 (configuration not stated)	/	/	0.721	/	/
Cc1ccc(C(=O)NN=Cc2ccc([N+](=O)[O-])o2)cn1	/	/	0.438*	/	/
Cc1ccccc1OCc1nc2ccccc2c(=O)n1N=Cc1ccco1	/	/	0.727	/	/
CNCC(CC1CCCCC1)NCC(Cc1ccccc1)NCCC12CC3CC(CC(C3)C1)C2 (configuration not stated)	/	/	0.06*	/	/
CCOc1ccc(N(CC(=O)Nc2ccc(C)cc2)S(=O)(=O)c2c(C)noc2C)cc1	4.0	18.0*	0.757	12.2	0.4
O=C1CCCC2=C1C(c1ccc(Cl)cc1)C1C(=O)c3ccccc3C1=N2 (configuration not stated)	0.7	0.1	0.662	-1.3	-3.4
O=C(O)C=CC(=O)O	/	/	0.684	/	/
Cc1nc2ccccc2n1N=Cc1ccc([N+](=O)[O-])o1	/	/	0.29*	/	/
Cc1c(Cl)cccc1NC(=S)NCc1ccc(F)cc1	4.3	5.1	0.68	-1.2	1.2
COC(=O)C1C(O)C(C)C(O)C(C)(O)/C=C\C=C(/C)C(=O)Nc2c(C)c(OC(C)=O)c3c(c2O)C(=O)C(C)=C2OCOC(=C23)/C(C)=C/C(C)(O)C(O)C(C)C1O (configuration not stated)	0.3	7.5	/	65.0*	-2.2
O=C(Nc1cccc(Cl)c1)c1cc(N=Nc2ccc([N+](=O)[O-])cc2Cl)ccc1O	1.6	2.7	0.496*	-2.9	1.3
CCN1/C(=C/C=C/C=C/C=C/c2sc3ccccc3[n+]2CC)Sc2ccccc21	-0.8	2.0	0.846	-9.3	-1.6
CC(=O)NS(=O)(=O)c1ccc(N)cc1	-1.9	5.7	0.702	11.7	10.2*!
Cc1cc(C)nc(NS(=O)(=O)c2ccc(N=NN(C)C)cc2)n1	3.3	0.8	0.677	-12.4	-0.1
SMILES	AddAB inh	phage Ecoli inh	E coli growth-1	Tat transport	E coli growth-2
CC(=NNC(=O)c1ccco1)c1ccc(C(=O)O)s1	/	/	0.693	/	/
CC12CCC(C(=O)N(CSC(=S)N/N=C\c3ccccc3Cl)C1=O)C2(C)C (configuration not stated)	4.1	4.8	/	2.5	10.7*
CC(=O)N1N=C(c2cccc([N+](=O)[O-])c2)OC1c1ccc(Br)cc1 (configuration not stated)	-0.8	1.5	0.654	15.9	1.2
Cn1cc([N+](=O)[O-])c(C(=O)NN=Cc2ccncc2)n1	/	/	0.732	/	/
CCOC(=O)c1c(-c2ccc(-c3ccccc3)cc2)csc1NC(=O)CNCCN(C)C	-5.9	-2.7	0.413*	13.4	-3.4
O=[N+]([O-])c1ccc(C=Nc2cccc3ccccc23)s1	-1.2	/	0.51*	4.3	-0.6
CCc1ccc(Nc2n[n+](-c3ccccc3)c(-c3c(Cl)cccc3Cl)s2)cc1	8.1	4.4	0.467*	13.1	8.4
Cc1nc2ccc(Cl)cc2nc(C)c1=NO	/	/	0.684	/	/
O=C(CCN1CCOCC1)NNC(=S)NC(=O)c1ccccc1	3.9	-4.2	0.528*	-14.6	-0.2
O=[N+]([O-])c1nn(-c2ccccc2)n(O)c1=NC1CCN(Cc2ccccc2)CC1	8.0	5.0	0.591	4.4	10.3*
C(=C\c1ccco1)/c1nc2ccccc2[nH]1	6.6	9.8	0.572	-28.8	2.3
CN(C)c1ccc(C=NNC(=O)CCCO)cc1	/	/	0.672	/	/
CC1CN(C(C)CO)C(=O)c2cccc(N(C)C)c2OC1CN(C)C(=O)Nc1ccc(C(F)(F)F)cc1 (configuration not stated)	/	/	0.64	/	/
O=[N+]([O-])c1ccc(-c2cccnc2)cc1	/	4.4	0.525*	-8.2	/
COC(=O)C1=C(C(=O)OC)C2N(C)c3ccccc3[C@@]23CC(C(=O)OC)N(C(=O)COCc2ccccc2)C3=N1 (some centres not stated)	/	/	0.65	/	/
CCC(=O)NNC(=S)NC(=O)c1ccc(C)cc1	-9.0	-5.0	0.502*	-7.5	-6.2
Oc1c(C(c2ccccn2)N2CCCCC2)cc(Cl)c2cccnc12 (configuration not stated)	-0.3	10.3	0.652	-1.5	-1.3
CCn1cc(C(=O)NNC(=O)c2ccc(Cl)cc2)c(=O)c2ccc(C)nc21	1.8	/	0.384*	0.1	1.0

Compound activity (PubChem)
